Assay outcomes: PubChem, National Center for Advancing Translational Sciences (NCATS)
APEX1 inh: APE1 (human) endonuclease inhibition; P27695; recombinant APE1, TAMRA/BHQ-2 abasic DNA cleavage fluorescence; Potency, µM (doses to about 65.8 µM), for inactives: at the highest dose activity change, negative = inhibition, usual class: inhibitors; hit rate 0.35% among 350,000; AID 2517;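 also: plate controls were vehicle for no effect and reference inhibitor for full effect; nearly all actives have a fitted effect of over 55% in size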
Target sequence (P27695 whole entry, looked up): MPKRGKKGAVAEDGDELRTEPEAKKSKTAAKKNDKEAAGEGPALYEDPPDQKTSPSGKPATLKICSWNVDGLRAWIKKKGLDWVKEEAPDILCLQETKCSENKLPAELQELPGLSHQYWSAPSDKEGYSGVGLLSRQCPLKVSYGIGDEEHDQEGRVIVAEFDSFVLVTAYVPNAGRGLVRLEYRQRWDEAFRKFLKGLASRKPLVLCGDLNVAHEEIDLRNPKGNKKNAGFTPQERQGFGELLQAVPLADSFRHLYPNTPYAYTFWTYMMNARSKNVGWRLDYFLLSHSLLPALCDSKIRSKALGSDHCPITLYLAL
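Measures dequenching upon AP-site incision of a 5'-TAMRA/3'-BHQ-2 THF-containing duplex, 50 nM; human APE1 0.75 nM after 15 min room-temperature exposure to compound; kinetic three-point read at one-minute spacing.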
KDM4E inh: inhibitors of human JMJD2E histone demethylase. hit rate 1.6% among 230,000. B2RXH2. Potency, µM (top dose mostly 57.1 µM), inactives show at the highest dose activity change, negative = inhibition, actives largely listed as inhibitors. JMJD2E catalytic domain, FDH-coupled NADH fluorescence (FDH is formaldehyde dehydrogenase). AID 2147; active = well fitted inhibition curve with a large enough effect, not every such curve was filed as active; inconclusive = small, poorly fitted or top-dose-only effect, or another doubt; inactive = no such curve, though single readings can be large or run the other way;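 also: 0% = wells with enzyme and -100% = buffer wells without enzyme; nearly all actives have a fitted effect of over 50% in size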
L3MBTL1 block: L3MBTL1 (human) inhibition; Q9Y468; AlphaScreen L3MBTL1–H3K9me1 peptide binding; Potency, µM (highest dose often 57.1 µM), inactives show at the top dose activity, negative = inhibition, actives largely listed as inhibitors; hit rate 0.66% among 230,000; also: nearly all actives have a fitted effect of over 60% in size
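L3MBTL1 (50 nM) pre-complexed 30 min with biotinylated H3(1-15)K9me1 peptide (75 nM), then compounds added for 30 min at room temperature; AlphaScreen streptavidin donor/nickel chelate acceptor beads (10 ug/mL final) read after 30 min dark incubation.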
TDP1 block: inhibitors of human tyrosyl-DNA phosphodiesterase TDP1. Q9NUW8. recombinant TDP1, AlphaScreen DNA substrate cleavage. Potency, µM (titrated, usually from 130 µM), without a hit: top-dose activity change, negative = inhibition, actives largely listed as inhibitors. hit rate 0.28% among 350,000. AID 485290; also: nearly all actives have a fitted effect of over 40% in size
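E. coli-derived human Tdp1, 1 nM final. Cpd preinc 15 min RT; substrate 15 nM final, 5 min RT; AS bead mix 10 ug/ml final, 10 min RT. Signal loss = tyrosine-FITC cleavage. No-enzyme wells = max signal.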
BLM inh: blocks DNA unwinding by human BLM helicase. P54132. recombinant BLM DNA unwinding, fluorescence dequenching. Potency, µM (titrated, usually from 56.1 µM), without a hit: at the top dose activity change, negative = inhibition, usual class: inhibitors. hit rate 0.2% among 350,000. AID 2528;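 also: plate controls were vehicle for no effect and no enzyme for full effect; nearly all actives have a fitted effect of over 35% in size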
RECQ1 inh-1: blocks DNA unwinding by human RECQ1. P46063. RECQ1 DNA unwinding, red fluorescence kinetic read. Potency, µM (highest dose often 57.3 µM), without a hit: at the top dose activity, negative = inhibition, hits mostly inhibitors. hit rate 0.54% among 240,000. AID 2549;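 also: plate controls were vehicle for no effect and no enzyme for full effect; nearly all actives have a fitted effect of over 30% in size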
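50 nM RECQ1T1 preincubated 15 min with compound in Tris pH 8.0 buffer with MgCl2, DTT, Tween-20 and 2.5 ug/ml poly(dI-dC); started with 200 nM TAMRA/BHQ-2 forked duplex and 2 mM ATP. Unwinding read as fluorescence (525/598 nm), two reads 2 h apart.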
RECQ1 conf: confirmation of human RECQ1 helicase inhibitors; shares compounds with RECQ1 inh-1; RECQ1 helicase DNA unwinding, fluorescence; Potency, µM (highest dose often 229 µM), for inactives: at the top dose activity change, negative = inhibition, hits mostly inhibitors; hit rate 28% among 610; also: nearly all actives have a fitted effect of over 45% in size
ADP FP counter: counter-screen for RECQ1 inhibitors: ADP displacement; shares compounds with RECQ1 inh-1; ADP fluorescence polarization displacement counterscreen; Potency, µM (doses to about 228 µM), without a hit: top-dose activity change, negative = inhibition, usual class: inhibitors; hit rate 27% among 530; also: nearly all actives have a fitted effect of over 45% in size
RECQ1 inh-2: confirmation of human RECQ1 helicase inhibitors; hit rate 15% among 1,100; shares compounds with RECQ1 inh-1; Potency, µM (doses to about 119 µM), without a hit: at the highest dose activity, negative = inhibition, usual class: inhibitors; recombinant RECQ1 DNA unwinding, red fluorescence; also: nearly all actives have a fitted effect of over 50% in size
* marks the source's active call; other numbers are inactive results; i = inactive; ? = inconclusive; / = not tested or not shown; [ ] = another dose, or the depositor's remark. Only a selection was taken, and hits are over-represented in it overall. Unless noted, calls follow the shape of the dose curve; as a rule, active = well fitted curve in the direction sought with a large enough effect; inconclusive = small, poorly fitted or top-dose-only effect, or another doubt; inactive = no such curve, though single readings can be large; an effect the other way counts as inactive or inconclusive. Unless noted, % is scaled to controls: 0 for no effect and ±100 for the full control effect; potency is read from the fitted curve at half-maximal effect.

SMILES	APEX1 inh	KDM4E inh	L3MBTL1 block	TDP1 block	BLM inh	RECQ1 inh-1	RECQ1 inh-2	others
CCOC(=O)c1ccc(CC(=O)c2ccc(O)c(O)c2O)o1	?	3.2µM*	?	/	-6%	1.4µM*	/	RECQ1 conf=5%[114 µM];ADP FP counter=2%[91.9 µM]
O=C(NCc1ccco1)C1CCCCN1S(=O)(=O)c1ccc(F)cc1 (centres undefined)	13%	-3%	4%	5%	0%	?	-10%
O=C(/C=C/c1ccc(O)c(O)c1)OC1C[C@](O)(C(=O)O)C[C@@H](O)[C@H]1O (some centres undefined)	-3%	/	/	15%	/	-3%	/
CCCCc1nc2ccccc2c(=O)n1NC(=O)c1c(O)c2c(n(CC(C)C)c1=O)CCCC2	-3%	5%	6%	-4%	-10%	i	/	RECQ1 conf=?;ADP FP counter=38%
C/C(=N\Nc1ccc2nncn2n1)c1ccco1	12%	1%	10%	8%	-2%	-5%	/
COc1cccc(CNc2ccc3c(c2)nc(C)n3C)c1OC	22%	/	-5%	4%	-1%	/	/
Clc1ccccc1N1CCN(c2ncnc3nc[nH]c23)CC1	-1%	-13%	4%	3%	-1%	28µM*	?
Nc1nc(Nc2cccc(Cl)c2)nc(NCCO)c1[N+](=O)[O-]	-3%	4%	/	-9%	?	?	50µM*
O=S1(=O)N=C(Oc2cccc(-c3ccccc3)c2)c2ccccc21	/	/	/	2%	/	/	/
O=C(Nc1cc(C(F)(F)F)cc(C(F)(F)F)c1)c1cc(Cl)ccc1O	-9%	/	/	0%	-22%	-16%	/
CC1CCN(C(=O)CSc2c(C(C)C)cnc3c2c(=O)n(C)c(=O)n3C)CC1	/	/	/	3%	-2%	/	/
COc1ccc(-c2c(O)c3cc(O)cc(O)c3oc2=O)cc1	-9%	/	/	11%	-11%	-7%	/
CC1(C)CC(=O)/C(=C(/O)CCCN2C(=O)c3ccccc3C2=O)C(=NC(C)(C)C)C1	1%	6%	16%	8%	0%	-5%	/
Cc1ccc2nc(N)[nH]c(=O)c2c1Sc1ccncc1	/	/	/	/	-2%	/	/
Cc1cc2c(s1)c(/C=N/O)c(C(=O)NCc1ccccc1F)n2C	/	/	/	0%	/	/	/
CCCCC[C@H](O)/C=C/[C@H]1OC(O)C[C@H](O)[C@@H]1C/C=C\CCCC(=O)O (some centres undefined)	-2%	-4%	/	10%	3%	-3%	/
Cc1cc(C)c(S(=O)(=O)NCC23C=CC(O2)C2C(=O)N(c4ccccc4)C(=O)C23)c(C)c1 (centres undefined)	21%	11%	1%	6%	-17%	11µM*	-4%
CSCC[C@H](NC(=O)[C@H](CC(C)C)N1CCC(NC(=O)[C@@H](NC(=O)[C@H](Cc2ccccc2)NC(=O)[C@H](CO)NC(=O)[C@H](CC(=O)O)NC(=O)[C@@H](N)CCCCN)C(C)C)C1=O)C(N)=O (some centres undefined)	17%	/	/	9%	-9%	-15%	/
Cc1ccc(Nc2nc(Nc3ccc(Cl)cc3)nc(N3CCOCC3)n2)cc1	/	/	/	-2%	/	/	/	RECQ1 conf=-15%[69.1 µM]
Cc1ccc(S(=O)(=O)Nc2ccc(N3CCCCC3)cc2)cc1	5%	-4%	-21%	7%	-7%	?	-8%
